# Screens as filed in PubChem BioAssay.
# KLF5 inhibitor: kruppel-like factor 5 inhibition; AID 1700; inhibition, % at 5 µM; DLD-1 KLF5 promoter-luciferase reporter, luminescence; actives 0.23% (n = 290,000);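 active = inhibition above a per-plate limit of that plate's mean compound inhibition plus 3 SD, cut at about 60% in these data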;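 also: 0% = DMSO wells and 100% = LY294002 at 200 µM; higher means less KLF5 promoter-driven luciferase light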
# IEC-6 tox: counter-screen for KLF5 inhibitors: cytotoxicity in IEC-6 cells; IEC-6 cytotoxicity, luminescence viability; inhibition, % at 5 µM; actives 0.78% (n = 290,000); in the data active = inhibition above about 22%;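 also: 0% = plate median of test compound wells and 100% = cytotoxic reference compound wells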
# BaF3 parental: parental Ba/F3 viability inhibition as JAK2V617F counter-screen | AID 1486 | actives 1.1% (n = 220,000) | CellTiter-Glo ATP luminescence | inhibition, % at 5.6 µM;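 active = inhibition above a per-campaign cutoff, the mean inhibition of all tested compounds plus 3 SD, cut at about 27% in these data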;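 also: 0% = DMSO wells and 100% = JAK Inhibitor I control wells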
# Ba/F3 V617F tox: loss of viability in JAK2V617F-driven Ba/F3 cells; Ba/F3 EpoR-JAK2V617F viability, ATP luminescence; inhibition, % at 5.6 µM; actives 1.1% (n = 220,000);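 active = inhibition above the campaign mean plus 3 SD over all tested compounds, cut at about 24% in these data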;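 also: cytokine-independent growth of Ba/F3 cells driven by EpoR plus mutant JAK2; 0% = DMSO-treated cells and 100% = JAK inhibitor I control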
# APP transl inh: APP translation inhibition | SH-SY5Y APP 5'UTR-luciferase reporter, luminescence | inhibition, % at 2 µM | actives 0.82% (n = 190,000) | AID 1285;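 active = inhibition above a set limit, derived from the sample mean plus 3 SD, cut at about 45% in these data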
# Numbers without * were called inactive; / = not tested or not shown. Most compounds without a hit are left out; they make up all but 1.9% or so of the library.
SMILES,KLF5 inhibitor,IEC-6 tox,BaF3 parental,Ba/F3 V617F tox,APP transl inh
CC[N+]1(CC)CC2=Cc3c(ccc4ccccc34)CC2C1 (stereo unspecified),-18,0,61*,70*,4
CC1CC(C)(C)NC(=S)N1CCCC(=O)N1CCN(c2ccc(F)cc2)CC1 (stereo unspecified),14,-3,-1,-5,14
Cc1ccc(NC(=S)N=Nc2c(O)n(C)c3ccc(S(=O)(=O)N4CCOCC4)cc23)cc1C,8,-3,2,-1,70*
O=C(c1cnn2c(C(F)F)cc(-c3ccccc3)nc12)N1CCc2ccccc21,-8,-1,4,3,-25
CCCCCC(C)NC(=S)NC(=O)c1cc(S(=O)(=O)N2CCOCC2)ccc1C (stereo unspecified),-2,4,42*,-4,0
COC(CNC(=O)CCc1c(C)nc2c(-c3ccc(F)cc3)c(C)nn2c1C)OC,-22,-2,5,0,55*
Cc1ccc(OCc2ccc(C(=O)NCc3cccnc3)cc2)cc1C,-35,2,3,5,-15
O=C1NC(=S)SC1=C1CCCC1,-15,5,2,1,-16
COc1cc(OC)c(C2=NOC(C(=O)NCc3cccnc3)C2)cc1Cl (stereo unspecified),-3,3,/,/,/
O=C(NNc1ncnc2ccccc12)c1cccc(Cl)c1,-84,8,-3,0,/
N#C/C(=C\c1ccc(N2CCOCC2)o1)c1ccccc1,-24,3,30*,5,-28
O=C(COc1ccc(Br)cc1)N1CCN(S(=O)(=O)/C=C/c2ccccc2)CC1,-29,-3,9,2,69*
CCOc1ccc(C(C)=O)cc1COc1ccc(C)nc1[N+](=O)[O-],-19,-4,/,/,/
CCOc1ccc(Cc2nc(N)nc(N)n2)cc1,-18,-6,3,-1,-9
Cn1c(=O)oc2cc(S(=O)(=O)N3CCc4ccccc43)ccc21,21,2,3,3,/
O=C(NCCCn1ccnc1)c1ccc(S(=O)(=O)N2CCOCC2)cc1,-22,-1,7,3,6
O=C(N/N=C/c1ccc(O)c(O)c1)c1ccc(CSc2cccc3cccnc23)cc1,-36,5,27*,62*,6
Cc1[nH]c2ccccc2c1C1(O)C(=O)N(Cc2ccc3c(c2)OCO3)c2ccccc21 (stereo unspecified),-25,20,85*,78*,-15
CC(C)(C)NC(=O)C(OC(=O)Cn1nnc(-c2ccc(F)cc2)n1)c1ccncc1 (stereo unspecified),-37,-2,93*,1,-22
Cc1ccc(-c2nc3cc(NC(=O)C(C)C)ccc3o2)cc1,-230,-1,28*,0,-147
N=c1c2c(n(Cc3ccc(Cl)cc3)c3c1CCC3)CCC2,38,6,73*,95*,-2
O=C(NCCc1ccccn1)c1cc(-c2cccc3ccccc23)nc2ccccc12,-25,-10,8,-1,-10
C=CCn1c(C)c(/C=C/c2cc[n+](C)cc2)c2ccccc21,-5,8,/,/,/
Fc1ccc(-c2nnc3ccccn23)cc1,-8,4,81*,1,-4
CCN(CC)S(=O)(=O)c1ccc2c(c1)nc(SCn1nnc3ccccc3c1=O)n2CC,-33,-5,4,0,92*
SMILES,KLF5 inhibitor,IEC-6 tox,BaF3 parental,Ba/F3 V617F tox,APP transl inh
CN1CCN(CC(=O)N2c3ccccc3C(C)(c3ccccc3)CC2(C)C)CC1 (stereo unspecified),2,4,3,30*,-11
Cc1cc(C)c(C)c(S(=O)(=O)NCc2ccc(C(=O)NCC3CCCO3)cc2)c1C (stereo unspecified),-8,-1,/,/,/
COCC(C)n1c(SCc2nc3ccccc3c(=O)[nH]2)nc2ccccc2c1=O (stereo unspecified),-22,34*,7,4,-11
CCCCN(C(=O)c1cc2ccccc2o1)c1c(N)n(CC(C)C)c(=O)[nH]c1=O,-3,2,5,-3,54*
CCN(c1ccc(NC(=O)COC(=O)CCc2cc(OC)c(OC)c(OC)c2)cc1)C(C)C,-19,3,80*,-1,14
CCc1[nH]nc(C(=O)N2CCCC(N3CCN(c4ccccc4C)CC3)C2)c1C (stereo unspecified),-9,5,/,/,/
CCC(=O)OCC(=O)N=c1sccn1Cc1ccccc1Cl,-35,-6,/,/,/
CC1=CC(C)(C)Nc2ccc(OC(=O)CN3C(=O)CCC3=O)cc21,-10,4,4,4,26
CC(=O)Nc1ccc(Nc2nc(-c3cc4ccccc4oc3=O)cs2)cc1,-170,4,/,/,/
CCOc1cc(C)c(S(=O)(=O)Nc2ccc3cn[nH]c3c2)cc1C,5,10,40*,5,6
COCc1cc(CN2CCCC2)c(O)c2ncccc12,2,-2,59*,72*,20
Cc1ccc(-n2c(-c3ccco3)n[nH]c2=S)cc1,-18,-1,6,-4,4
CCOc1ccc(NC(=S)N2CCN(C/C=C/c3ccccc3)CC2)cc1,-14,0,1,-2,-8
O=C1SCC(c2ccccc2)=NN1Cc1ccccc1,-71,3,32*,5,14
N=c1c2c(n(Cc3cccc(Cl)c3)c3c1CCC3)CCCC2,28,6,61*,72*,0
Cc1c(-c2ccccc2)[n+](=O)c(-c2ccc(Cl)cc2)c(C)n1[O-],-30,0,9,2,-10
O=C(O)CCC(=O)N1CCC(n2nnc3cc(C(F)(F)F)ccc32)CC1,-8,0,2,-2,/
COc1ccc(-c2cnnc(N/N=C/c3ccc(-c4ccc([N+](=O)[O-])cc4)o3)n2)cc1,-28,0,5,-1,90*
Cc1c(N)cc[n+](CC(=O)c2ccccc2)c1C,-2,0,63*,81*,20
CCC(=NCCc1c(C)[nH]c2ccc(OC(F)(F)F)cc12)C1=C(O)CC(c2ccccc2)CC1=O (stereo unspecified),-25,-12,4,-1,78*
Fc1ccc(NC(=S)N2CCc3ccccc3C2)c(F)c1,-3,2,39*,15,8
COc1ccc2[nH]c(C(=O)N/N=C/c3ccccc3OC)cc2c1,29,5,/,/,/
NS(=O)(=O)c1ccc(CCNC(=O)NC2(C(F)(F)F)Oc3ccccc3O2)cc1,7,12,39*,57*,25
COc1c(Cl)cnn(-c2ccccc2)c1=O,-24,-2,2,-1,10
CCS(=O)(=O)CCSc1nc2ccccc2s1,5,5,3,1,2
Fc1ccc(CSc2nnc(-c3ccccn3)o2)cc1,-184,-6,/,/,/
CC(C)C(=O)Nc1ccc(C(=O)N/N=C/c2cc(Br)cc(Br)c2O)cc1,-36,0,5,3,46*
NC(=S)N/N=C/c1ccccc1OCCSc1ccc(Cl)cc1,-22,0,44*,44*,-36
